# Laboratory results from the supplement of paper PMC6763611.
# Tested on: Plasmodium falciparum NF54
# Assay: growth inhibition relative to untreated control; higher = more inhibition
# Details: 5 µM; minimal medium (MM); 72 h
# Summary of the method: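 In dark 96-well half-area plates, each well held 100 μL of P. falciparum NF54 ring-stage culture at 1% parasitemia and 1% hematocrit. The cultures received a single test-compound dose of 5 μM or 1 μM and were kept at 37 °C for 72 h, in minimal RPMI either plain or enriched with folate (2.2 μM), pABA (7.3 μM), pHBA (7.3 μM), tyrosine (111 μM), phenylalanine (90 μM) and tryptophan. SYBR Green staining gave growth inhibition, expressed against untreated wells, with uninfected erythrocytes serving as the background.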
row,SMILES,growth inhibition
1,OCCc1ccc(Nc2nccc(-c3nnc4ccccn34)n2)cc1,52.1%
2,Cc1nc(-c2cccc(NCc3ccccc3)c2)[nH]c1C,94.7%
3,COc1cccc(NC(=O)c2c(NC(=O)c3cccnc3)sc3c2CCC3)c1,8.07%
4,NCCCC(N)(C(=O)O)C(F)F (stereo not drawn),< 0%
5,OC[C@H]1O[C@@H](n2c3ccc(Cl)cc3c3c(-c4cc5ccccc5o4)ncnc32)C(O)[C@H]1O (stereo partly drawn),30%
6,COc1ccc(C2=NN(C3CCCCCC3)C(=O)[C@@H]3CC=CC[C@H]23)cc1OCCCCOc1ccc(-c2nnn[nH]2)cc1,48.6%
7,CC1=NN(c2nc3ccccc3s2)C(=O)C1Cc1cccc2ccccc12 (stereo not drawn),< 0%
8,Cc1nc(-c2ccccn2)nc(N2CCC(Cc3ccccc3)C2)c1Cl (stereo not drawn),84.9%
9,c1ccc(-c2cc(N3CCCCC3)c3ccccc3n2)nc1,26.9%
10,Cc1cc(Cl)c(S(=O)(=O)N2CCCC2)cc1OCC(=O)NC1CCCCC1,59.9%
11,CC1COC2(CCN(c3nc(=O)c4cc(C(F)(F)F)cc([N+](=O)[O-])c4s3)CC2)O1 (stereo not drawn),< 0%
12,Cc1cccc(Cn2ccc(NC(=O)c3ccc4c(c3)OCO4)n2)c1,17.9%
13,COc1ccc(-c2cnc3cnc(-c4cccc(OC(C)C)c4)cn23)cc1,8.04%
14,COc1ccc(-c2onc(C(F)(F)F)c2-c2ccc(Cl)cc2)c(O)c1,97.5%
15,Cc1ccc(Oc2ccc(NC(=O)CNc3ccccc3N3CCCC3=O)cc2)cc1,91.8%
16,COc1cc(C2=NCCN2)cc2cc(-c3ccc(C4=NCCN4)cc3)oc12,100%
17,C[C@]1(O)C[C@@H](c2nc(-c3ccc4ccc(-c5ccccc5)nc4c3)c3c(N)nccn32)C1,43.8%
18,CC(C)(C)[C@H]1CC[C@H](CC2=C(O)C(=O)c3ccccc3C2=O)CC1,93.4%
19,CN(C)CCNC(=O)N1CCCN(c2ncnc3cc(-c4ccccc4)sc23)CC1,87%

row,SMILES,growth inhibition
1,Cc1cc(C(=O)Nc2ccc(-c3ccccc3)cc2)no1,94%
2,COc1ccc(Oc2ccc([C@@H](C)N(C)c3ncc4c(N)nc(N)nc4n3)cc2)cc1,89.1%
3,N#Cc1nc(-c2ccccc2F)oc1NCCc1ccccc1,15.2%
4,COc1ccc2nccc(NC(=O)C3CCN(CCc4ccc(Cl)cc4)CC3)c2n1,42.2%
5,Cc1[nH]c2ccccc2c1C(c1cccs1)N1CCN(C)CC1 (stereo not drawn),19.7%
6,COc1cc(NC(=O)Cc2nn(C)c(=O)c3ccccc23)ccc1Cl,< 0%
7,CCN(CC)CCCCCCNc1cc(OC)cc2c(C)ccnc12,91.2%
8,CCOC(=O)NC(=O)c1ccsc1NC(=O)c1nc2ccccc2s1,< 0%
9,O=C(C1CCN(c2nnc(-n3cccc3)s2)CC1)N1CCC(Cc2ccccc2)CC1,8.81%
10,NC(=O)c1cc(Br)ccc1OCCOc1ccccc1,< 0%
11,COc1cc(Br)cc2cc(C(=O)Nc3cccc(C(F)(F)F)c3)c(=O)oc12,< 0%
12,CC(C)/N=c1\cc2n(-c3ccc(Cl)cc3)c3ccccc3nc-2cc1Nc1ccc(Cl)cc1,94.1%
13,CCCCc1ccc(C(=O)Nc2nccc3ccccc23)nc1,18.4%
14,Nc1ccc2ncnc(Nc3ccc(OCc4cccc(F)c4)c(Cl)c3)c2c1,95.7%
15,O=C(NC1CC1)c1ccc(CSCc2ccccc2Cl)o1,90.8%
16,NS(=O)(=O)c1cncc(-c2ccc3nccc(-c4cn[nH]c4)c3n2)c1,94.8%
17,CNC1C(OC2C(OC3C(O)C(O)C(N=C(N)N)C(O)C3N=C(N)N)OC(C)C2(O)C=O)OC(CO)C(O)C1O (stereo not drawn),8.51%
18,CC(=O)N(CCN(C(=O)c1ccc(F)cc1)c1ccccc1)c1ccccc1,< 0%
19,Cn1ncc2c(N3CCOCC3)nc(NCCc3c[nH]c4ccccc34)nc21,< 0%
